Among the data in PubChem BioAssay are z-score and composite z-score values, retold here.

Molecules are shown by their SMILES. Calls of active or inactive are those of the source.

Test system in one test: not listed separately
Kind of test: budding yeast growth modifiers under rapamycin – strain BY4716, OD600, 96 h, primary screen (AID 1091). Also: test concentration not given here. The conditions noted are these: S. cerevisiae BY4716 + rapamycin, higher = more signal, called active from +8 up or from −8 down.
For the compound `C=C(CCCC)C(=O)CC[C@@H](OC(C)=O)c1ccccc1OCCO`, the z-score was -1.57 (inactive). Turning to `CCOC(=O)C[C@H]1[C@H](OC(=O)c2cc3ccccc3oc2=O)[C@@H](NC(=O)C2CCCCC2)c2cc(OCCCO)ccc2N1C(=O)c1ccc2ccccc2n1`, the z-score is 1.29 (inactive).

In the case of `COC(=O)C(CC#Cc1ccc2c(c1)[C@]1(C(=O)N2)[C@H](C(=O)N2CCCCCCC2)[C@H]2C(=O)O[C@H](c3ccccc3)[C@H](c3ccccc3)N2[C@@H]1c1ccc(O)cc1)C(=O)OC`, the z-score was 0.702 (inactive). In the case of `C=C[C@H](OC)[C@@H](OC(=O)Nc1ccc(SC)cc1)c1ccc(O)c(F)c1`, the z-score is 0.887 (inactive). On the same count and under the same terms, for `O=C1O[C@@H](c2ccccc2)[C@@H](c2ccccc2)N2[C@@H](c3ccc(OCCO)cc3)[C@]3(C(=O)Nc4ccc(C#CCCO)cc43)[C@@H](C(=O)N3CCN(c4ncccn4)CC3)[C@H]12` the value was 3.71 (inactive). Take `C=CCC(OC(C)=O)[C@@H]1[C@@H](N(Cc2cccc3ccccc23)C(=O)Cc2ccc(F)cc2)c2cc(OCCCO)ccc2N1C(=O)Cc1ccc2ccccc2c1` (some centres not stated): the z-score was -0.276 (inactive). With `O=C1O[C@@H](c2ccccc2)[C@@H](c2ccccc2)N2[C@@H](c3ccc(O)cc3)[C@]3(C(=O)Nc4ccc(C#CC5(O)CCCCCC5)cc43)[C@@H](C(=O)Nc3nc4ccccc4s3)[C@H]12`, the z-score is 1.06 (inactive). On the same count and under the same terms, the same measure for `C#CCCCON=C1C[C@@H](O)[C@@H](O)[C@@H]2[C@@H]3C(=O)N(Cc4ccc5c(c4)OCO5)C(=O)[C@@H]3CC[C@@H]12`: 0.271 (inactive). Same read-out and setting: for `O=C1O[C@H](c2ccccc2)[C@H](c2ccccc2)N2[C@H]1[C@@H](C(=O)NC[C@H](O)c1ccccc1)[C@]1(C(=O)Nc3ccc(C#CC4(O)CCCCCC4)cc31)[C@H]2c1ccc(OCCO)cc1` the value was 4.16 (inactive). Same read-out and setting: the same measure for `CCOC(=O)C1=C[C@@H](c2ccccc2)N(S(=O)(=O)c2ccc(C)cc2)[C@H]1c1ccc(F)cc1`: 2.39 (inactive).

`O=[N+]([O-])c1ccc(C[n+]2ccc3ccc(O)cc3c2)o1`: the z-score was -0.5 (inactive).

For a further test, the target named is Torsin-1A-interacting protein 2 (Homo sapiens) (UniProt Q8NFQ8). Kind of test: small molecules binding lysate-expressed LULL1 – cell lysate, human LULL1 lysate, 635/667 nm fluorescence, primary screen (AID 1092).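 Also: probe is lysate of COS7 cells overexpressing human LULL1; score merges per-feature 667 nm fluorescence with signal-to-noise.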 As to conditions: small-molecule microarray, hLULL1 lysate binding, 635 nm fluorescence; higher = more signal.
Chain of Torsin-1A-interacting protein 2 (Homo sapiens) (Q8NFQ8 whole entry, looked up): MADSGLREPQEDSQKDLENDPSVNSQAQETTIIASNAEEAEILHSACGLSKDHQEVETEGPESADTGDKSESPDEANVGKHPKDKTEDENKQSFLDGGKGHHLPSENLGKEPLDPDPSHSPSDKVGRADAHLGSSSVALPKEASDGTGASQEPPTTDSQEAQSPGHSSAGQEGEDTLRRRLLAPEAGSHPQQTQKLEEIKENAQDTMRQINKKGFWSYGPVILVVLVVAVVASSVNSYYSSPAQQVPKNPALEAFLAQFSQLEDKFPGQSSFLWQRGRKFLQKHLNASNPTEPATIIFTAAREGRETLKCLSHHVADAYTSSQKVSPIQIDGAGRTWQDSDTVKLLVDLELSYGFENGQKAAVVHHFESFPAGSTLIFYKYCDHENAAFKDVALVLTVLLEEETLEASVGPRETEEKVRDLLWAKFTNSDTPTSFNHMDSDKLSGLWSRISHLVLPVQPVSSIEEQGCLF
In the case of `CCCNC(=O)[C@@]1(Sc2ccc(C)cc2)CC(=O)N(Cc2ccccc2Cl)[C@@H]1c1ccc(CO)cc1`, the composite z-score came to 1.64. `C[C@H]1COC(=O)[C@H](Cc2ccccc2)NC(=O)[C@@H](C)COC(=O)[C@H](Cc2ccccc2)NC1=O` came in with a composite z-score of 1.92. The same measure, in the same setting: the same measure for `CC(C)N1CC=CC23O[C@@H]4/C=C\CCCOC(=O)C4[C@H]2C(=O)N(CCO)[C@@H]3C1=O` (some centres not stated): 1.95. On the same count and under the same terms, for `COC(=O)[C@@]1(Cc2ccc(OC)cc2)[C@H]2c3cc(C(=O)N(C)C)n(CCc4ccc(OC)c(Br)c4)c3C[C@H]2CN1C(=O)c1ccccc1` the value was 3.33. The compound `COCCOC(=O)N1C(=O)[C@@]2(c3cc(C#CCCO)ccc31)[C@H](c1ccc(O)cc1)N1[C@H](c3ccccc3)[C@H](c3ccccc3)OC(=O)[C@H]1[C@@H]2C(=O)Nc1nc2ccccc2s1` showed a composite z-score of 2.84. On the same count and under the same terms, for `C=CC[C@]1(C(=O)N2CCCCC2)N=C(c2ccc(OCCCO)cc2)O[C@H]1c1ccccc1N=[N+]=[N-]` the value was 3.44; for `CCCC=C(CCC)[C@@H](NS(=O)(=O)c1cccc(C(F)(F)F)c1)c1ccc(C(=O)OC)cc1`, 0.468; for `COc1ccc([Si](C)(C)[C@@H]2[C@@H](CC(=O)N(CCO)Cc3ccccc3)O[C@]3(C(=O)N(Cc4cccc(N5CCC5=O)c4)c4ccccc43)[C@H]2C)cc1`, 1.57. `COc1cc([C@@H]2N[C@H](C(=O)O)Cc3c2[nH]c2ccccc32)cc(OC)c1OC` yielded a composite z-score of 0.235. The same measure, in the same setting: the same measure for `COCC(=C=CC[C@H](O)c1ccc(OCCO)cc1)C[C@H](O)c1ccccn1`: 1.38. Same read-out and setting: for `COCCOC(=O)N1C(=O)[C@@]2(c3cc(C#CC4(O)CCCCCC4)ccc31)[C@H](C(=O)N1CCCCCCC1)[C@H]1C(=O)O[C@H](c3ccccc3)[C@H](c3ccccc3)N1[C@@H]2c1ccc(O)cc1` the value was 2.86. In turn, `C=CCC(OC(C)=O)[C@@H]1[C@@H](N(Cc2cc3ccccc3o2)C(=O)c2ccc(C)cc2)c2cc(OCCCO)ccc2N1C(=O)c1ccc2ccccc2n1` (some centres not stated) had a composite z-score of 0.285. On the same count and under the same terms, the same measure for `C=C(COC)C(=O)CC[C@H](OC(=O)c1ccccc1-c1ccccc1C(=O)O)c1cccc(OCCO)c1`: 4.32; for `CC(C)[Si](OCC[C@H]1O[C@]2(C(=O)N(Cc3ccccc3)c3ccccc32)[C@@H](C)[C@@H]1[Si](C)(C)O)(C(C)C)C(C)C`: 0.414. Same read-out and setting: the same measure for `CO[C@H]1COC(=O)CC=C[C@H](C)[C@@H](OC)COC(=O)CC=C[C@@H]1C`: -0.787; for `COCCOC(=O)N1C(=O)[C@@]2(c3cc(C#CC4=CCCCC4)ccc31)[C@H](C(=O)NC[C@H](O)c1ccccc1)[C@H]1C(=O)O[C@H](c3ccccc3)[C@H](c3ccccc3)N1[C@@H]2c1ccccc1OCCO`: 1.91. Turning to `COc1cc2c(cc1OC)CN(C(=O)[C@H]1[C@@H]3C(=O)O[C@@H](c4ccccc4)[C@@H](c4ccccc4)N3[C@@H](c3ccc(O)cc3)[C@]13C(=O)Nc1ccc(C#CC4(O)CCCCCC4)cc13)CC2`, the composite z-score was 3.75. `CN(C)C(=O)[C@@]1(Cc2ccccc2N=[N+]=[N-])N=C(c2ccc(OCCCO)cc2)O[C@H]1c1ccccc1CN=[N+]=[N-]` had a composite z-score of 3.57. Regarding `CO[C@H]1COC(=O)[C@@H](C)COC(=O)[C@H](Cc2ccccc2)NC(=O)CC=C[C@H]1C`, the composite z-score is -0.274. In turn, `CC(=O)NCCCC[C@@H]1NC(=O)[C@H]2C[C@@H](C(=O)NCCCCCCN(C)C)[C@@H](c3cccc(OCCO)c3)N2C1=O` had a composite z-score of 3.07. `C=CCC(OC(C)=O)[C@@H]1[C@@H](N(Cc2ccc(-c3ccccc3)cc2)C(=O)c2ccc(-c3ccccc3)cc2)c2cc(OCCCO)ccc2N1C(=O)Cc1ccc(OC)cc1` (some centres not stated) registered a composite z-score of 0.669. Still for that read-out and setting: the same measure for `COCCCNC(=O)[C@@H]1c2ccccc2C(=O)N(CC23CC4CC(CC(C4)C2)C3)[C@H]1c1ccc(CO)cc1`: 1.56; for `C=CCN1C(=O)[C@]2(O[C@H](CCn3cc(CCO)nn3)[C@@H]([Si](C)(C)c3ccc(OC)cc3)[C@@H]2C)c2cc(NC(=O)c3ccc(OC)cc3)ccc21`: 0.807; for `C=C(CCCC)/C(=C/C[C@@H](OC(=O)c1ccncc1)c1ccc(CO)o1)c1cnc2ccccc2c1`: 2.54. Same read-out and setting: the same measure for `COC(=O)Cn1c(C(=O)N2CCCC2)cc2c1C[C@H]1CN(C(=O)c3ccccc3)[C@@](Cc3ccc(OC)cc3)(C(=O)OC)[C@@H]21`: 3.24; for `C=C(CCCC)C(=O)CC[C@@H](OC(C)=O)c1ccccc1OCCO`: -0.325; for `CCOC(=O)C[C@H]1[C@H](OC(=O)c2cc3ccccc3oc2=O)[C@@H](NC(=O)C2CCCCC2)c2cc(OCCCO)ccc2N1C(=O)c1ccc2ccccc2n1`: 1.17. `COC(=O)C(CC#Cc1ccc2c(c1)[C@]1(C(=O)N2)[C@H](C(=O)N2CCCCCCC2)[C@H]2C(=O)O[C@H](c3ccccc3)[C@H](c3ccccc3)N2[C@@H]1c1ccc(O)cc1)C(=O)OC` showed a composite z-score of -0.573. `C=C[C@H](OC)[C@@H](OC(=O)Nc1ccc(SC)cc1)c1ccc(O)c(F)c1` registered a composite z-score of 2.96. `O=C1O[C@@H](c2ccccc2)[C@@H](c2ccccc2)N2[C@@H](c3ccc(OCCO)cc3)[C@]3(C(=O)Nc4ccc(C#CCCO)cc43)[C@@H](C(=O)N3CCN(c4ncccn4)CC3)[C@H]12`: the composite z-score was determined as 2.69.

The compound `C=CCC(OC(C)=O)[C@@H]1[C@@H](N(Cc2cccc3ccccc23)C(=O)Cc2ccc(F)cc2)c2cc(OCCCO)ccc2N1C(=O)Cc1ccc2ccccc2c1` (some centres not stated) came in with a composite z-score of 0.594. Still for that read-out and setting: for `O=C1O[C@@H](c2ccccc2)[C@@H](c2ccccc2)N2[C@@H](c3ccc(O)cc3)[C@]3(C(=O)Nc4ccc(C#CC5(O)CCCCCC5)cc43)[C@@H](C(=O)Nc3nc4ccccc4s3)[C@H]12` the value was 2.56; for `C#CCCCON=C1C[C@@H](O)[C@@H](O)[C@@H]2[C@@H]3C(=O)N(Cc4ccc5c(c4)OCO5)C(=O)[C@@H]3CC[C@@H]12`, 0.852; for `O=C1O[C@H](c2ccccc2)[C@H](c2ccccc2)N2[C@H]1[C@@H](C(=O)NC[C@H](O)c1ccccc1)[C@]1(C(=O)Nc3ccc(C#CC4(O)CCCCCC4)cc31)[C@H]2c1ccc(OCCO)cc1`, 2.72. As to `CCOC(=O)C1=C[C@@H](c2ccccc2)N(S(=O)(=O)c2ccc(C)cc2)[C@H]1c1ccc(F)cc1`, the composite z-score is 3.06. In turn, `O=[N+]([O-])c1ccc(C[n+]2ccc3ccc(O)cc3c2)o1` had a composite z-score of 0.803.
